Active and inactive are the calls of the source. The rule behind the calls is not given here.
Tested on: Aerobactin synthetase IucA (Klebsiella pneumoniae hvKP1)
Assay: Biochemical IucA enzyme inhibition primary screen of the Spectrum library (AID 1346200);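 note: 100% = wells without compound and 0% = wells lacking enzyme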
Conditions: malachite green pyrophosphate, A620, at 8 µM, stronger effect = lower value

Structure (SMILES) | activity remaining
CN(C)CCOC(=O)C(c1ccccc1)C1(O)CCCC1 (stereo not given) | 115% (inactive)
C=C[C@@](C)(O)CCC1C(=C)C[C@H](OC(C)=O)C2C(C)(C)CCCC12C (stereo not given in full) | 118% (inactive)
CC(C)C(C)/C=C/C(C)C1CCC2C3=CC=C4CC(O)CCC4(C)C3CCC21C (stereo not given) | 111% (inactive)
CS(=O)(=O)c1ccc([C@@H](O)[C@@H](CO)NC(=O)C(Cl)Cl)cc1 | 124% (inactive)
C=Cc1c(C)/c2[n-]/c1=C\c1[n-]c(c(CC)c1C)/C=c1\[n-]c3c(c1C)C(=O)C(C(=O)[O-])C=3c1[n-]c(c(C)c1CCC(=O)[O-])\C=2.[Cu].[Na+].[Na+] (stereo not given) | 77.9% (inactive)
COC(=O)C[C@H]1C(C)(C)C2(O)OC34CC2C(=O)[C@]1(C)C3CC[C@]1(C)C4=CC(=O)O[C@H]1c1ccoc1 (stereo not given in full) | 105% (inactive)
O=C(O)/C=C(\CC(=O)O)C(=O)O | 89.8% (inactive)
C[C@H]1[C@H]2CCC3C4CC=C5C[C@@H](N(C)C)CC[C@]5(C)C4CC[C@@]32CN1C (stereo not given in full) | 119% (inactive)
CC1CCC2(OC1)OC1CC3C4CC[C@H]5C[C@@H](O)CC[C@]5(C)C4CC(=O)[C@]3(C)C1C2C (stereo not given in full) | 94.1% (inactive)
CC1=CC2C(CC1=O)C(C)=CCC2C(C)C (stereo not given) | 104% (inactive)
COc1ccc(-c2cc(=O)c3c(O)cc(OC)c(OC)c3o2)c(OC)c1 | 94.3% (inactive)
CC(C)C1=CC2=CCC3[C@](C)(CCC[C@]3(C)C(=O)O)C2CC1 (stereo not given in full) | 94.8% (inactive)
O=C(O)c1cc(O)c(O)c(O)c1 | 117% (inactive)
O=C1CC(c2ccccc2)Oc2ccccc21 (stereo not given) | 125% (inactive)
O=c1c(O)cccc2cc(O)c(O)c(O)c12 | 107% (inactive)
CCCCCCCCCc1ccc(OCCOCCOCCOCCOCCOCCOCCOCCOCCO)cc1 | 109% (inactive)
C[n+]1c2cc(N)ccc2cc2ccc(N)cc21 | 111% (inactive)
CC(=O)Oc1cc(C)c2c(c1C(OC(C)=O)OC(C)=O)Oc1c(c(C)c(OC(C)=O)c3c1C(OC(C)=O)OC3=O)OC2=O (stereo not given) | 96.1% (inactive)
CCCc1nc(C)c2c(=O)[nH]c(-c3cc(S(=O)(=O)N4CCN(CC)CC4)ccc3OCC)nn12 | 111% (inactive)
NC(=NCCC[C@H](N)C(=O)O)NC(CCC(=O)O)C(=O)O (stereo not given in full) | 107% (inactive)

Structure (SMILES) | activity remaining
CCC1OC(=O)[C@H](C)C(=O)[C@H](C)[C@@H](OC2O[C@H](C)C[C@H](N(C)C)[C@H]2O)[C@](C)(OC)C[C@@H](C)C(=O)[C@H](C)[C@H]2N(CCCCn3cnc(-c4cccnc4)c3)C(=O)OC12C (stereo not given in full) | 121% (inactive)
COC(=O)[C@H](c1ccccc1Cl)N1CCc2sccc2C1 | 119% (inactive)
COc1cc(-c2coc3cc(O[C@@H]4O[C@H](CO)[C@@H](O)[C@H](O)[C@H]4O)c(OC)c(O)c3c2=O)cc(O)c1OC | 120% (inactive)
CC(=O)O[C@H]1C[C@@H](OC(C)=O)C(C)(C)C2CC(=O)[C@]3(C)C(CC[C@@]4(C)[C@H](c5ccoc5)OC(=O)[C@H]5O[C@]543)[C@]21C (stereo not given in full) | 107% (inactive)
CC(=O)Oc1ccc(-c2cc(=O)c3c(OC(C)=O)cc(OC(C)=O)cc3o2)cc1 | 122% (inactive)
CC(C)CCCC(C)[C@H]1CCC2C3CC[C@H]4CC(=O)CC[C@]4(C)C3CC[C@@]21C (stereo not given in full) | 102% (inactive)
CCC(=O)NCC[C@@H]1CCc2ccc3c(c21)CCO3 | 120% (inactive)
COC(=O)Nc1nc2ccc(S(=O)c3ccccc3)cc2[nH]1 (stereo not given) | 110% (inactive)
C=CCCCCCCCCCCCc1ccco1 | 99.3% (inactive)
OC[C@@H](O)[C@@H](O[C@@H]1O[C@H](CO)[C@@H](O)[C@H](O)[C@H]1O)[C@H](O)[C@@H](O)CO | 96.4% (inactive)
COc1cc([C@H]2Oc3cc([C@H]4Oc5cc(O)cc(O)c5C(=O)[C@@H]4O)ccc3O[C@@H]2CO)ccc1O | 122% (inactive)
CO[C@@H]1[C@@H](OC(N)=O)[C@@H](O)[C@H](Oc2ccc3c(O)c(NC(=O)c4ccc(O)c(CC=C(C)C)c4)c(=O)oc3c2C)OC1(C)C | 129% (inactive)
CC(=O)Oc1cccc2c1C(=O)c1c(OC(C)=O)cc(C(=O)O)cc1C2=O | 102% (inactive)
COc1cc2ccc(=O)oc2cc1O | 110% (inactive)
CC(=O)OCC(=O)[C@@]12OC3(CCCC3)O[C@@H]1CC1C3CCC4=CC(=O)C=C[C@]4(C)[C@@]3(F)[C@@H](O)C[C@@]12C (stereo not given in full) | 90.4% (inactive)
CCOC(=O)C(Cc1ccc(O)cc1)NC(C)=O (stereo not given) | 98.7% (inactive)
CC1=CCc2c(cc3oc(C)cc(=O)c3c2O)OC1 | 120% (inactive)
C=C1CCC2C(CC2(C)C)C(=C)CC/C1=N/O (stereo not given) | 105% (inactive)
CCCC(=O)Nc1ccc(OCC(O)CNC(C)C)c(C(C)=O)c1 (stereo not given) | 120% (inactive)
C=C(CC)C(=O)c1ccc(OCC(=O)O)c(Cl)c1Cl | 100% (inactive)
